DT40 TDP1 no CPT = qHTS for Inhibitors of human tyrosyl-DNA phosphodiesterase 1 (TDP1): qHTS in cells in absence of CPT; hit rate 15% among 420,000; DT40 Tdp1-/- hTDP1 cells, no CPT, ATP luminescence, 48 h; AID 686978, 2013; Potency, µM (doses to about 46.2 µM), actives largely listed as inhibitors; note: nearly all actives have a fitted effect of over 55% in size
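Stably hTDP1-transfected Tdp1-null chicken DT40 cells were treated with library compounds minus camptothecin and grown for at least 48 hr at 37 °C, after which cellular ATP was quantified by luminescence.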
IL1B secr inh = blocks inflammasome-driven IL-1 beta release. THP-1 LPS/ATP IL-1B secretion, AlphaLISA, 16 h; active compounds read low. activity change, % at 57.5 µM. hit rate 4.7% among 360,000. AID 743279; in the data active = activity change below about -50%; inconclusive = mostly about -30% to -49%
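Secreted IL-1B measured by AlphaLISA bead assay after 16 h compound exposure of THP-1 cells; compounds (final up to 57.5 uM) added 1 h before LPS (250 ng/mL) and ATP (1.25 mM) stimulation; lower signal means less secretion.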
HT1080NT lethal = kills 2HG-producing HT-1080-NT fibrosarcoma cells | HT-1080-NT fibrosarcoma viability, CellTiter-Glo ATP luminescence, 48 h | Potency, µM (highest dose often 46.1 µM), most hits filed as cytotoxic | hit rate 1.6% among 360,000;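 note: NT is the 2HG producing partner of a matched IDH1 knockdown line; nearly all actives have a fitted effect of over 55% in size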
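Read-out is CellTiter-Glo luminescence after 10 minutes at room temperature, following 48 hours' compound treatment of HT-1080-NT cells (750 cells/well, RPMI, 5% FBS, 37 degrees C).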
TDP1 cell CPT = DT40-hTDP1 cell growth loss with CPT. Potency, µM (highest dose often 46.2 µM), usual class: inhibitors. chicken DT40 Tdp1-/-;hTDP1 cells + 20 nM CPT, ATP luminescence, 48 h. hit rate 12% among 420,000. AID 686979; note: nearly all actives have a fitted effect of over 55% in size
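Chicken DT40 Tdp1-/- cells complemented with human TDP1, 400 cells/well, exposed to compounds plus 20 nM camptothecin for at least 48 h at 37 C; viability read as ATP content by CellTiter-Glo luminescence.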
ALOX12 inh = ALOX12 (human) lipoxygenase inhibition; purified 12hLO, xylenol orange hydroperoxide absorbance; Potency, µM (series often up to 108 µM), most hits filed as inhibitors; hit rate 1.1% among 580,000
Target sequence (P18054 whole entry, looked up): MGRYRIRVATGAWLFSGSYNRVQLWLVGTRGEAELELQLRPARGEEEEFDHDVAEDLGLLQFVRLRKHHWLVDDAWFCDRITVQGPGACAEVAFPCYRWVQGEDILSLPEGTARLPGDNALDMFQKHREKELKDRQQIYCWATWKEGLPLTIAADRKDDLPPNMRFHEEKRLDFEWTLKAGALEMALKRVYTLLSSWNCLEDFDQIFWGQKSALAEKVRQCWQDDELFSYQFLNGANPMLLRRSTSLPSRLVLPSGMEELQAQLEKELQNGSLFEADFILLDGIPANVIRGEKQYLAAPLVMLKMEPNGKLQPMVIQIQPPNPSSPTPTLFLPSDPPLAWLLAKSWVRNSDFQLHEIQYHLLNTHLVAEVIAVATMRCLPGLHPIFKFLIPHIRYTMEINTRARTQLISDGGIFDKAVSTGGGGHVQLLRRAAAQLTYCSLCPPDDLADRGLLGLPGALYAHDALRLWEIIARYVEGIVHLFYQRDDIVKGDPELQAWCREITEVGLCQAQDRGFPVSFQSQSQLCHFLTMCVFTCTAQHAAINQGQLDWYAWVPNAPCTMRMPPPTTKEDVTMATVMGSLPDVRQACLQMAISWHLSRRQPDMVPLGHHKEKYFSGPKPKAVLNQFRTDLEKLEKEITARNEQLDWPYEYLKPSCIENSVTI
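Purified human 12hLO (150 nM final) in 25 mM Hepes, 0.01% Triton X-100, pH 7.0 was preincubated 15 min at room temperature with compound. Then 40 uM arachidonic acid was added, 30 min. Hydroperoxide was read by Fe-XO absorbance ratio 573/405 nm.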
HT1080 IDH1KD tx = toxicity to HT-1080 IDH1 knockdown cells (counter line). HT-1080 IDH1 knockdown viability, ATP luminescence, 48 h. Potency, µM (highest dose often 46.1 µM), most hits filed as cytotoxic. hit rate 2% among 360,000. AID 686971
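IDH1KD HT-1080 cells, 750/well, RPMI + 5% FBS; compound pinned after 2 h settling; 48 h, 37 °C; CellTiter-Glo luminescence; % activity normalised to DMSO and no-cell wells; curves fitted, classed by r2 and efficacy.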
Hits are given with their value. This is one part of a sample in which hits are shown more often than they occur. Unless noted, calls come from the whole dose curve; as a rule, active = well fitted curve in the direction sought with a large enough effect; inconclusive = small, poorly fitted or top-dose-only effect, or another doubt; inactive = no such curve, though single readings can be large; an effect the other way counts as inactive or inconclusive.

`O=C(NC(c1ccc(Cl)cc1)c1cnccn1)C1CCN(Cc2cccc(C(F)(F)F)c2)CC1` (stereo unspecified) gave DT40 TDP1 no CPT 8.2µM, HT1080NT lethal inconclusive, TDP1 cell CPT 12µM, ALOX12 inh inconclusive and HT1080 IDH1KD tx inconclusive.
Screening CC(=O)Nc1cccc(-c2ccnc3c2CC(C)(C(=O)NCc2ccc(N(C)C)cc2)O3)c1 (stereo unspecified) returned DT40 TDP1 no CPT 2.9µM, IL1B secr inh inactive, HT1080NT lethal inconclusive, TDP1 cell CPT 3.3µM, ALOX12 inh inactive and HT1080 IDH1KD tx 5.2µM.
For C=C(C)Cn1c(SCc2ccc(F)cc2)nc2c1c(=O)n(C)c(=O)n2C the results were ALOX12 inh inactive.
Screening Cc1ccc(C)c(NC(=S)NC(NC(=O)Cc2cccc3ccccc23)C(Cl)(Cl)Cl)c1 (stereo unspecified) returned DT40 TDP1 no CPT 6.5µM, IL1B secr inh inconclusive, HT1080NT lethal inactive, TDP1 cell CPT 8.2µM, ALOX12 inh inconclusive and HT1080 IDH1KD tx inconclusive.
For O=C1N(Cc2cccc(F)c2F)CCCC1(O)CN1CCOCC1 (stereo unspecified) the results were ALOX12 inh inactive.
For Cc1cc(C[C@@H]2COC[C@@H]2NC(=O)COc2cccc(C)c2C)on1 the results were ALOX12 inh inactive.
For Cc1cc(N2CCN(C)CC2)nc2ccc(NC(=O)Nc3ccccc3Br)cc12 the results were DT40 TDP1 no CPT 14.6µM, TDP1 cell CPT 20.6µM and ALOX12 inh inconclusive.
CCc1ccc(-c2cc(C)no2)cc1S(=O)(=O)N1CCN(c2ccc(F)cc2)CC1 was read as DT40 TDP1 no CPT inconclusive, IL1B secr inh inactive, HT1080NT lethal inactive, TDP1 cell CPT inconclusive, ALOX12 inh inactive and HT1080 IDH1KD tx inactive.
`O=C(NC(c1ccc(Cl)cc1)c1ccsc1)C1CCN(CCOc2ccc(Cl)cc2)CC1` (stereo unspecified) gave DT40 TDP1 no CPT inconclusive, IL1B secr inh -68, HT1080NT lethal inconclusive, TDP1 cell CPT inconclusive, ALOX12 inh 32µM and HT1080 IDH1KD tx inconclusive.
For COc1cc(C#Cc2c(-c3cncn3C)n(C)c3ccc(Br)cc23)cc(OC)c1 the results were DT40 TDP1 no CPT 18µM, IL1B secr inh inactive, HT1080NT lethal inconclusive, TDP1 cell CPT inconclusive, ALOX12 inh inactive and HT1080 IDH1KD tx inconclusive.
For CN(C)S(=O)(=O)c1cccc(NC(=O)CSc2nnnn2-c2ccccc2)c1 the results were DT40 TDP1 no CPT 23.1µM, IL1B secr inh inactive, HT1080NT lethal inconclusive, TDP1 cell CPT 14.6µM, ALOX12 inh inactive and HT1080 IDH1KD tx inactive.
CCCOc1ccc(C(=O)NC(=S)N2CCN(c3ncc4c(=O)c(C(=O)O)cn(CC)c4n3)CC2)cc1 was read as DT40 TDP1 no CPT inconclusive, IL1B secr inh inactive, HT1080NT lethal inactive, TDP1 cell CPT 23µM, ALOX12 inh inconclusive and HT1080 IDH1KD tx inactive.
For Cc1cccc(C(=O)NC2CC3CCCC(C2)N3C(=O)Nc2ccccc2)c1 (stereo unspecified) the results were DT40 TDP1 no CPT inconclusive, IL1B secr inh inactive, HT1080NT lethal inactive, TDP1 cell CPT inactive, ALOX12 inh inactive and HT1080 IDH1KD tx inactive.
CCCCn1c(Cc2ccccc2)n[nH]c1=S was read as DT40 TDP1 no CPT inconclusive, IL1B secr inh inactive, HT1080NT lethal inactive, TDP1 cell CPT inactive, ALOX12 inh inconclusive and HT1080 IDH1KD tx inactive.
For CCNc1ccc(C(=O)OCC)cc1NC(=O)c1cccc(N(C)C)c1 the results were DT40 TDP1 no CPT 2.59µM, IL1B secr inh inactive, HT1080NT lethal 1.78µM, TDP1 cell CPT 3.26µM, ALOX12 inh inactive and HT1080 IDH1KD tx inconclusive.
COc1ccccc1C(=O)N1CC[C@H]2COC(=O)N2c2cc(C)ccc2C1 was read as ALOX12 inh inactive.
Screening O=C1Nc2c(Cl)cc(Cl)cc2C12Nc1ccccc1S2 (stereo unspecified) returned ALOX12 inh 35.5µM.
O=C(CN1CCCC1c1ccc2c(c1)OCCCO2)Nc1ccccc1F (stereo unspecified) was read as ALOX12 inh inactive.
`COc1ccc(N(C)S(=O)(=O)c2cccc(C(=O)NCC3CCCCC3)c2)cc1` gave DT40 TDP1 no CPT 13µM, IL1B secr inh -50, HT1080NT lethal inactive, TDP1 cell CPT 23µM, ALOX12 inh inactive and HT1080 IDH1KD tx inactive.
`COc1ccc2c(=O)c3c(=O)n(CCc4ccccc4)c(C)nc3oc2c1` gave DT40 TDP1 no CPT inactive, HT1080NT lethal inactive, TDP1 cell CPT inactive, ALOX12 inh inactive and HT1080 IDH1KD tx inactive.
For Cc1nn2c(N3CCN(C)CC3)cc(C(C)(C)C)nc2c1-c1ccccc1 the results were DT40 TDP1 no CPT inconclusive, IL1B secr inh -87, HT1080NT lethal 21µM, TDP1 cell CPT inconclusive, ALOX12 inh inconclusive and HT1080 IDH1KD tx 16µM.
O=C(NC(=S)Nc1cc(-c2nc3ccccc3[nH]2)ccc1Cl)c1ccc2c(c1)OCO2 was read as DT40 TDP1 no CPT 3.7µM, IL1B secr inh inactive, HT1080NT lethal inactive, TDP1 cell CPT 5.2µM, ALOX12 inh inconclusive and HT1080 IDH1KD tx inconclusive.
CCCNC(=O)C1(C)CCCN(C(=O)COc2ccc(C(C)(C)C)cc2)C1 (stereo unspecified) was read as DT40 TDP1 no CPT 16µM, IL1B secr inh inactive, HT1080NT lethal inactive, TDP1 cell CPT 29µM, ALOX12 inh inactive and HT1080 IDH1KD tx inconclusive.
Screening COc1ccc(NC(=O)c2nn(C)cc2[N+](=O)[O-])cc1 returned DT40 TDP1 no CPT inactive, IL1B secr inh inactive, HT1080NT lethal inactive, TDP1 cell CPT inactive, ALOX12 inh inactive and HT1080 IDH1KD tx inactive.
Cc1ccc(-n2nc(C)c(C(=O)NCCCN3CCN(c4ccccc4F)CC3)c2-n2cccc2)cc1 was read as DT40 TDP1 no CPT 3.7µM, TDP1 cell CPT 3.3µM and ALOX12 inh inactive.
For Cc1cccc(C)c1NC(=O)C(c1cccc2ccccc12)n1c(=O)c(-c2cc3ccccc3[nH]2)nc2ccccc21 (stereo unspecified) the results were DT40 TDP1 no CPT 9.2µM, IL1B secr inh inactive, HT1080NT lethal inactive, TDP1 cell CPT 13µM, ALOX12 inh inactive and HT1080 IDH1KD tx inactive.
`CCOC(=O)/C(C#N)=N/Nc1ccc(S(=O)(=O)N2CCc3ccccc32)cc1` gave DT40 TDP1 no CPT inconclusive, IL1B secr inh inactive, HT1080NT lethal inconclusive, TDP1 cell CPT inconclusive, ALOX12 inh inconclusive and HT1080 IDH1KD tx inactive.
For N#Cc1ccc(COC(=O)C2=NN(C3CCS(=O)(=O)C3)C(=O)CC2)cc1 (stereo unspecified) the results were ALOX12 inh inactive.
`COCCn1cnnc1SCCOc1ccc(F)cc1` gave ALOX12 inh inactive.
O=C(NCc1ccco1)c1cc(-c2ccc(Cl)cc2)on1 was read as DT40 TDP1 no CPT inactive, IL1B secr inh inactive, HT1080NT lethal inactive, TDP1 cell CPT inactive, ALOX12 inh inactive and HT1080 IDH1KD tx inactive.
Screening O=C1OCc2cc(-c3ccccc3F)ccc21 returned ALOX12 inh inactive.
Cn1ccc2c(C(=O)NCCc3cnc[nH]3)nc(-c3cccc(C(F)(F)F)c3)cc21 was read as ALOX12 inh inactive.
`Cc1ccccc1N1CCN(CC(O)Cn2c3ccccc3n3c(=O)cc(C)c(C#N)c23)CC1` (stereo unspecified) gave ALOX12 inh inactive.

High-throughput results deposited in PubChem BioAssay by National Center for Advancing Translational Sciences (NCATS).
